This note sets out measurements from PubChem BioAssay (NCI).

This is part of a sample that, as a whole, favours compounds with a hit. Of some 83,000 tested, about 20% had one in any assay.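 Compound tested at a single concentration for 48 hours in 96-well plates; a percent growth value below 10 was scored as active.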 A number with no mark means an inactive call. Calls of active or inactive are those of the source.

For the assay, the system named is TK-10 renal. Put plainly: NCI-60 one-dose screen, 48 h (100 = growth as untreated, 0 = no growth, -100 = all killed). The following applies: 10 µM unless noted.
`N#Cc1c(-c2ccccc2Cl)cc(-c2c[nH]c3ccccc23)[nH]c1=O`: the growth is 102%. Consider `CN1CCN(/C(=N\c2sc(-c3ccccc3)nc2-c2ccccc2)c2ccccc2)CC1`, for which the growth is 105%.

On to `COc1ccc(-c2cc(C(=O)NCc3ccccc3)nn2-c2ccc(S(C)(=O)=O)cc2)cc1OC`, for which the growth is 106%. In the case of `O=C(COc1ccc(NC(=O)Nc2ccc(Cl)c(Cl)c2)cc1)N=Nc1c(O)[nH]c2ccc(Cl)cc12`, the growth is 1.73% (active). In the case of `C=C1CC[C@@H]2[C@]3(C)COC(c4cn(-c5ccccc5)nc4-c4ccccc4)O[C@@H]3CC[C@@]2(C)[C@@H]1C/C=C1/C(=O)OC[C@H]1O` (stereo partly drawn), the growth was -57.3% (active).

Regarding `CC(=O)Nc1cccc(-c2nc3cc(-c4ccc(O)cc4)ccc3n2C)c1`, the growth is 59%. As for `O=C(/C=C/c1ccc(-c2ccccc2)cc1)c1nc2ccccc2n1Cc1ccc(F)cc1`, the growth is 55.8%.

Consider `Cc1cc2nc3c4ccccc4n(CCNCCN(C)C)c3nc2cc1C`, for which the growth is 54.5%. Consider `c1ccc(-c2csc(Nc3cccc(Nc4nc(-c5ccccc5)cs4)c3)n2)cc1`, for which the growth is 68.6%. For `O=C(N/N=C/c1ccc(-c2ccc(O)cc2)s1)c1[nH]c2ccc(Br)cc2c1-c1ccccc1`, the growth was 22.2%. For `COCOc1cc2c(=O)c(C)c(C(=O)N[C@@H](Cc3ccccc3)C(O)C(=O)NCc3ccccc3)oc2cc1OC` (stereo partly drawn), the growth was 88.8%. `COc1cc2oc(-c3cccc(C(=O)Nc4ccc(Cl)cc4)c3)cc(=O)c2c(OCCNC(=O)[C@@H](N)CCC(=O)O)c1OC`: the growth was 114%. Take `Cn1cc(-c2nc(N)nnc2-c2c[nH]c3ccc(Br)cc23)c2cccnc21`: the growth was 90.4%.

As for `O=C1c2c(c3c4cc(F)ccc4oc3c3[nH]c4ccc(Br)cc4c23)C(=O)N1O`, the growth is 137%. Regarding `CCCCNC(=S)Nc1ccc(OCc2nc3ccccc3[nH]2)cc1`, the growth is 98.8%.

As to `COc1cc(-c2ccc(/C=N/NC(=O)c3[nH]c4ccc(Br)cc4c3-c3ccccc3)s2)cc(OC)c1OC`, the growth is 106%. As for `C=C1CC[C@@H]2[C@]3(C)COC(c4cn[nH]c4-c4ccc(C)cc4)O[C@@H]3CC[C@@]2(C)[C@@H]1C/C=C1/C(=O)OCC1O` (stereo partly drawn), the growth was 49%. For `COc1cc2c(c(OC)c1OC)C(=O)CC(c1cccc(NC(=O)c3cc(N)ccc3Cl)c1)O2` (stereo not drawn), the growth was 106%. With `COc1cc2c(c(OC)c1OC)C(=O)CC(c1cccc(NC(=O)c3cccc(NC(=O)[C@H](C)NC(=O)OC(C)(C)C)c3)c1)O2` (stereo partly drawn), the growth is 101%. As to `C=C1CCC2C3(C)COC(c4cc(F)cc(F)c4)OC3CCC2(C)C1CC(O)C1=CCOC1=O` (stereo not drawn), the growth was 110%. The same measure for `O=C(/C=C/c1ccc(O)c(O)c1)NC1CCOC1O` (stereo not drawn): 109%; for `C/C(=N\N=C1/C(=O)Nc2ccc(Cl)cc21)c1ccc2c(c1)Nc1ccccc1S2`: 22.4%.

`CC(C)CCNC(=O)N/C(N)=N/c1nc2ccccc2s1`: the growth is 88.3%.

Take `OCNc1ccc(-n2cnc3cc(-c4ccc(O)cc4)ccc32)cc1C(F)(F)F`: the growth was 46.6%. Under `C=C1CCC2C3(C)COC(c4ccc(F)cc4)OC3CCC2(C)C1C/C=C1/C(=O)OCC1O` (stereo not drawn) stands -35.8% (active).

As for `O=c1[nH]n(C(=S)N/N=C/c2ccccc2Cl)c(=O)c2ccccc12`, the growth is 25.8%.

For the molecule `N#Cc1c(-c2cccc(Cl)c2Cl)cc(-c2ccc3ccccc3c2)[nH]c1=O`, the growth is 48.9%. On to `Clc1cccc(Cl)c1/C=C/c1cc(/C=C/c2ccc(Br)cc2)c2ccccc2n1`, for which the growth was 126%. As to `CC(C)c1ccc2c(N)c(C(=O)Nc3ccc(C(F)(F)F)cn3)sc2n1`, the growth was 76.5%. The same measure for `CCN(CC)C(=O)N/C(N)=N/c1nc2ccccc2s1`: 53.7%; for `O=C(COc1ccc(NC(=O)Nc2ccc(Cl)c(Cl)c2)cc1)N=Nc1c(O)[nH]c2ccc([N+](=O)[O-])cc12`: 113%. Under `Cc1cc2c(cc1Cl)C(=O)/C(=C/c1ccc(F)cc1)O2` stands 125%. Take `CCCCOc1ccc(NC(=O)c2sc3nc(C)ccc3c2N)cc1`: the growth is -20.1% (active).

As to `O=C1Nc2cc(Cl)ccc2/C1=C/c1cccc(OCc2ccccn2)c1`, the growth is 35.5%.

On to `NS(=O)(=O)c1ccc(N=Nc2c(O)n(CC(=O)Nc3ccccc3Cl)c3ccccc23)cc1`, for which the growth is 63%. Under `O=C(Nc1cccc(-n2cnc3cc(-c4ccc(O)cc4)ccc32)c1)C1CC1` stands 67.4%; under `C=C1CC[C@@H]2[C@]3(C)COC(c4cn[nH]c4-c4ccc(OC)cc4)O[C@@H]3CC[C@@]2(C)[C@@H]1C/C=C1/C(=O)OCC1O` (stereo partly drawn), 5.62% (active); under `CC(=O)Nc1ccc(-c2cn(-c3cccc(C(=O)Nc4ccc(N5CCN(C)CC5)cc4)c3)nn2)cn1`, 86.5%.
